Only some compounds are listed: those with a hit (about 3.6% of all), similar ones and a draw of the others.
WT yeast gro inh – growth inhibition of WT yeast, mitochondrial fusion screen; mitochondrial fusion phenotypic screen, WT strain; inhibition, % at 10 µM; actives 2.1% (n = 190,000); AID 1362; in the data active = inhibition above about 58%; tested in S. cerevisiae
DAT uptake mod – changed human dopamine transporter uptake under cocaine IC80; LLC-PK1 hDAT cells, [14C]-dopamine uptake with cocaine IC80; actives deviate in either direction; B-score at 10 µM; actives 1.3% (n = 110,000); AID 449768;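 active = Z score or B-score, a plate-position-corrected score, falls beyond the plate's 99.7% confidence bounds, in either direction; inactive = both scores lie inside the 99.7% bounds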;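 note: scored against the spread of the other compound wells on the same plate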
HCT116 PTEN-null – PTEN-deleted cell growth suppression. actives 1.2% (n = 140,000). HCT116 PTEN-null viability, CellTiter-Glo, 60 h; hits give low values. viability, % at 10 µM;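 active = viability at or below a set limit, 4 SD under the median of all tested compounds, cut at about 3.7% in these data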;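 note: PTEN knockout HCT116 line with beta catenin targeted HCT116 as companion control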
bCat KO growth – beta-catenin-lacking colon tumor cell growth suppression. HCT116 beta-catenin knockout viability, CellTiter-Glo, 60 h; hits give low values. viability, % at 10 µM. actives 1.5% (n = 140,000). AID 818;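 active = viability at or under a set limit, the compound median less 4 SD, cut at about 6% in these data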;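 note: 0% = Hyamine 1622 control at 20 µM and 100% = untreated cell control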
Numbers without * were called inactive; x = no result shown.

SMILES	WT yeast gro inh	DAT uptake mod	HCT116 PTEN-null	bCat KO growth
CN(C1CCS(=O)(=O)C1)S(=O)(=O)c1ccccc1[N+](=O)[O-] (centres undefined)	-12	x	91	97
COc1ccc(OC2C(=O)N(Cc3ccc(F)cc3)C2c2cc(OC)c(OC)c(OC)c2)cc1 (centres undefined)	-2	x	83	90
CNC(=S)N/N=C/c1cccc(OCc2ccccc2F)c1	67*	x	66	70
Cc1ccc(-c2csc3ncnc(Sc4nnc(CN5CCCCCC5=O)o4)c23)cc1	2	1.3	1.7*	1.9*
CCOC(=O)N1CCC(NC(=O)CSCc2cnn(-c3ccccc3)c2-n2cccc2)CC1	24	3.2*	66	71
O=C(c1cccc(Br)c1)N1CCN(C(=O)N2CCOCC2)CC1	1	-0.17	98	86
OCCNc1nc(SCc2ccccc2)nc2sc3c(c12)CCC3	78*	x	45	36
CC(C)(C)N(Cc1ccccc1)C(=O)c1ccc(Cl)cc1[N+](=O)[O-]	4	x	x	x
CC(=O)C(Sc1ncnc2sc3c(c12)CCCC3)C(C)=O	76*	x	x	x
CCC(C)(C(=O)NC1CCCCC1)N(CC1CCCO1)C(=O)Cc1cccs1 (centres undefined)	-6	x	x	x
O=C1c2cccc3cccc(c23)C(=O)N1CCN1CCN(CC(O)COCc2ccc(Cl)cc2)CC1 (centres undefined)	56	x	2.7*	3.1*
S=C(NCc1ccc(Cl)cc1Cl)NC1CCCCC1	83*	x	81	81
CN1\C(=C/C=C/C=C/C=[N+](C)C)C(C)(C)c2ccccc21	92*	x	x	x
O=C(CCn1nnc2ccccc21)Nc1nnc(COc2ccccc2F)s1	x	0.19	91	98
CCN(CC)CCCNC(=O)c1cc(-c2ccc(O)cc2)on1	12	-0.016	93	90
Fc1ccc(COc2ccccc2-c2ccnc3ncnn23)cc1	13	x	x	x
C#CCOCCOCCOCCNc1nc(N2CCN(C(=O)[C@H](CCC(=O)O)n3cc(C(N)CO)nn3)CC2)nc(N2CCN(C(=O)[C@H](CCC(=O)O)n3cc(C(N)[C@H](C)CC)nn3)CC2)n1 (some centres undefined)	-18	x	x	x
O=C1CC(SCc2nc3ccccc3[nH]2)C(=O)N1c1ccc(F)c(Cl)c1 (centres undefined)	-13	-0.51	92	88
Cc1cccc(CCN2CCC(C(=O)c3ccc(NS(C)(=O)=O)cc3)CC2)n1	-4	0.83	x	x
COc1ccc(Cn2cc3c(-c4ccc(F)cc4)nnc-3c3cc(OC)c(OC)cc32)cc1	-3	-0.0015	2.1*	1.8*
CCC(C)(C)NC(=O)C(c1ccccc1)N(Cc1cccs1)C(=O)Cn1nnc2ccccc21 (centres undefined)	x	-0.061	x	x
O=C(COc1ccccc1-c1ccccc1)N/N=C/c1cccc2ccccc12	42	0.096	4	4.3*
Cc1c(Cl)cccc1NC(=S)N(C)CCC#N	12	x	x	x
COc1ccc(C(C)=O)cc1CSc1nc2ccccc2o1	13	-1.4	1.0*	1.1*
CCN(CC)c1ccc(/C=N/NC(=O)CCC(=O)NCc2ccccc2)c(O)c1	15	x	16	18
SMILES	WT yeast gro inh	DAT uptake mod	HCT116 PTEN-null	bCat KO growth
CCCNC1=CC(=O)CC(C)(C)C1	-6	x	98	92
COCc1nc(-c2cc(Br)ccc2OC)no1	15	2.9*	95	93
COc1cc(OC)c2c(-c3ccccc3)cc(=O)oc2c1C(CC(=O)N1CCCC1)c1ccc2c(c1)OCO2 (centres undefined)	x	2.1*	x	x
CCC1(c2ccc(F)cc2)NC(=O)N(CC(=O)Nc2cc(S(=O)(=O)N(C)C)ccc2Cl)C1=O (centres undefined)	0	x	x	x
CCCCNC(=S)N/N=C/C1=CCC2CC1C2(C)C (centres undefined)	70*	x	79	75
O=C(CCn1nnc2ccccc21)Nc1nnc(Cc2ccccc2)s1	67*	x	94	107
O=C(O)c1ccc(CNC(=O)c2ccccc2NC(=O)c2ccc([N+](=O)[O-])cc2)cc1	10	x	x	x
COc1ccc(NC(=S)N2c3ccccc3CC2C)cc1OC (centres undefined)	8	x	x	x
C/C(=N\NC(=O)C(C)n1nc(C)c([N+](=O)[O-])c1C)c1ccccc1O (centres undefined)	-2	x	4	6.1*
Cc1cc(O)ccc1N=Cc1c(C(F)(F)F)[nH][nH]c1=O	1	x	x	x
O=[N+]([O-])c1cc(-c2cnc3ccccc3n2)ccc1Oc1ccc(F)cc1	x	-0.031	72	75
c1ccc(-c2nc3cnccn3c2Nc2ccc3c(c2)OCCO3)cc1	-20	2.5*	81	87
OCc1ccc(O)c2ncccc12	7	0.69	5	4.3*

Screens from PubChem.
